In the library only some 7.5% were active in any assay of this set; here they are far more common.
Rab9 promoter act: activates the Rab9 promoter | actives 2.8% (n = 320,000) | Huh7 Rab9 promoter-luciferase reporter, luminescence, 24 h | Potency, µM (doses to about 9.22 µM), hits mostly activators | AID 485297; also: nearly all actives have a fitted effect of over 60% in size
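Huh7 cells stably carrying a Rab9 promoter-luciferase reporter, 1500 cells per well in OP-MEM I with 10% FBS, treated with compound 24 hours at 37C. Luciferase activity read by luminescence after 10 minutes with Amplite reagent.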
KinaseGlo FLuc: counter-screen: inhibitors of Kinase-Glo firefly luciferase; Kinase-Glo luciferase, ATP luminescence, 8 min; Potency, µM (series often up to 38.3 µM), most hits filed as inhibitors; actives 0.28% (n = 200,000); also: nearly all actives have a fitted effect of over 60% in size
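Compounds were added to a substrate mix at pH 7.2 (50 mM imidazole, 10 uM ATP, within the enzyme's linear range), followed by Kinase-Glo detection reagent; luminescence was measured after 8 minutes at ambient temperature.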
NPC1 promoter act: activates the NPC1 promoter; Huh7 NPC1 promoter luciferase reporter, 24 h; Potency, µM (highest dose often 9.22 µM), usual class: activators; actives 2.4% (n = 320,000); AID 485313; also: nearly all actives have a fitted effect of over 60% in size
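Cells: Huh7 expressing luciferase under the NPC1 promoter, 1500/well. Seeded 2 h, compound added, incubated 24 h at 37 °C. Luciferase reagent, 10 min ambient, then luminescence.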
SMN2 splice up: increases expression of the SMN2 splice variant | Potency, µM (highest dose often 46.1 µM), most hits filed as activators | HEK293 SMN2-luciferase splicing reporter, luminescence, 30-36 h | actives 2.8% (n = 210,000); also: nearly all actives have a fitted effect of over 55% in size
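HEK293 cells carry an SMN2 […]–luciferase reporter in which exon 7 inclusion puts luciferase in frame. Cells were plated 10-12 h before compound addition, then incubated 30-36 h at 37C. ONE-Glo luminescence was read; sodium butyrate at 4.5 mM final served as control.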
FLuc counter: counter-screen for miR-21 project: firefly luciferase inhibitors or activators; purified FLuc, Km substrates, luminescence inhibition; Potency, µM (series often up to 57.5 µM), hits mostly inhibitors; actives 6.9% (n = 360,000); AID 588342; also: nearly all actives have a fitted effect of over 55% in size
Target sequence (P08659 whole entry, looked up): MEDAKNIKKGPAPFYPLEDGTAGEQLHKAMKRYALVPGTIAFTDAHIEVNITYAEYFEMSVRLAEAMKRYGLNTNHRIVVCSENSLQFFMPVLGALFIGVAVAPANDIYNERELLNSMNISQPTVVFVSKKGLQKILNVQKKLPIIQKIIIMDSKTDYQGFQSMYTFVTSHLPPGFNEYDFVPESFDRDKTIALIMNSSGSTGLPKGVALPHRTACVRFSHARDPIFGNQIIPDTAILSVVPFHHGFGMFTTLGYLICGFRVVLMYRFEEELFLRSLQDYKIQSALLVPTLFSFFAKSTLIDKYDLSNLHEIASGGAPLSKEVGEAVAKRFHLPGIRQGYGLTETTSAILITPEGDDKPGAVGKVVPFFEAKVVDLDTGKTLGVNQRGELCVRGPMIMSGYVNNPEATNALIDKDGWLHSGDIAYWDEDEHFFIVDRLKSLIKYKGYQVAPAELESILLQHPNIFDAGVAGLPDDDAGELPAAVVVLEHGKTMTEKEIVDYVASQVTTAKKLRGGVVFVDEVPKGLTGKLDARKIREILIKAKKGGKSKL
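Purified P. pyralis luciferase (10nM final) with 10uM D-luciferin and 10uM ATP (Km levels) in 50mM Tris acetate pH 7.5, 10mM Mg acetate, 0.01% Tween-20, 0.05% BSA; qHTS 6-point titration, ~60 µM downward; luminescence read.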
ELG1 genotox: inducers of genotoxicity in HEK293T ELG1-luciferase cells; HEK293T ELG1-luciferase reporter, luminescence, 16 h; actives 1.3% (n = 330,000); Potency, µM (top dose mostly 46 µM), usual class: activators; AID 504466; also: nearly all actives have a fitted effect of over 60% in size
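HEK293T cells expressing luciferase-tagged ELG1 were treated with compound or DMSO for 16 hr at 37°C. Luciferase activity was then read after 30 min with ONE-Glo at room temperature; rising signal flags genetic stress.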
A number is an active result; 0 = inactive; ? = inconclusive; - = no result given; [ ] = dose if it differs, or a comment. Calls follow the shape of the dose curve; as a rule, active = well fitted curve in the direction sought with a large enough effect; inconclusive = small, poorly fitted or top-dose-only effect, or another doubt; inactive = no such curve, though single readings can be large; an effect the other way counts as inactive or inconclusive.

SMILES	Rab9 promoter act	KinaseGlo FLuc	NPC1 promoter act	SMN2 splice up	FLuc counter	ELG1 genotox
CC[C@]1(C(=O)OC)[C@H]2C(=O)N(C)C(=O)[C@H]2[C@H]2CN=C(SCc3ccc(C#N)cc3)N21	-	-	-	-	-	0
COc1ccc(OC)c(N/C(C)=C/C(=O)c2ccncc2)c1	0	-	0	-	0	0
O=C(O)C1CCCN1c1nc(-c2ccc(Cl)c(Cl)c2)cc(C(F)(F)F)n1 (stereo not given)	0	-	0	-	0	0
O=C(Nc1cc(NC(=O)c2ccccc2Cl)ccc1Cl)c1ccccc1	-	-	-	0	12µM	-
CCCCNC(=S)NNC(=O)c1cc(-c2ccncc2)nc2ccccc12	0	-	0	-	9.5µM	0
CCc1cccc(C)c1NC(=O)c1cnn(-c2ccc(F)cc2)c1-n1cccc1	-	-	-	-	0	-
CC(Sc1ccc(Cl)cc1)C(=O)NNC(=O)c1ccco1 (stereo not given)	-	-	-	-	-	0
COc1ccc(C(=O)NNC(=S)NC(=O)c2cc(-c3ccccc3)nc3ccccc23)cc1	0	0	0	0	12µM	0
CCN(CC)CCN1C(=O)C(=O)/C(=C(/O)c2ccc(OC)cc2)C1c1ccco1 (stereo not given)	0	-	0	-	?	0
CCCCCC(=O)/C=C/[C@@H]1[C@@H](C/C=C\CCCC(=O)O)[C@@H](O)C[C@H]1O	-	0	-	0	-	-
COc1ccc(C(=O)Nc2cccc(-c3ccc(N4CCOCC4)nn3)c2)cc1OC	2.8µM	-	?	-	0.76µM	0
Nc1nccc(-c2cc(-c3ccc(Cl)cc3Cl)no2)n1	0.316µM	-	0.355µM	-	0.675µM	?
COc1ccc(OC)c(/C=C/C(=O)N2CCN(S(=O)(=O)c3ccc(C)cc3C)CC2)c1	0	-	0	-	0	0
COc1cc(-c2nc(SCC(=O)Nc3ccc4c(c3)OCO4)c(-c3ccccc3)[nH]2)cc(OC)c1OC	-	-	-	?	8.5µM	-
CN(C)c1ccc(NC(=O)Cn2cc3c(n2)CCCC3)cc1	0	0	0	0	19µM	?
O=C(NCc1ccco1)c1ccc(Cn2c(SCc3ccc(F)cc3)nc3cccnc32)cc1	-	-	-	-	6µM	-
Cc1cccc(CN2CCN(CC(=O)NCc3ccc(Cl)cc3)C2=O)c1	-	-	-	0	0	-
CCC(=O)Nc1cc(OC)c(NC(=O)c2ccccc2)cc1OC	0	0	0	?	0	0
CCN(CC)S(=O)(=O)c1cc(C(=O)NC2=NCCS2)ccc1Cl	0	0	0	0	?	0
COc1cc(C(=O)N2CCCN(C)CC2)cc(OC)c1C	0	-	0	-	0	0
COc1cccc(Oc2ccc(C(F)(F)F)cc2N)c1	0	0	0	0[1.84 µM]	24µM	?
O=C(CSC(=S)N1CCCCC1)c1ccccc1	0.32µM	0	0.5µM	0.56µM	1.2µM	0.65µM
CC(C)OC(=O)CSc1nc2cc3c(cc2cc1C#N)OCO3	?	0	3.98µM	?	0	?
COc1ccc(CNC(=O)c2cc(-c3ccccc3OC)on2)cc1	0	0	0	0	17µM	0
Cc1ccc(N=CC=C2OC(C)(C)C(C)(C)O2)cc1	0	0	0	0	7.6µM	0
SMILES	Rab9 promoter act	KinaseGlo FLuc	NPC1 promoter act	SMN2 splice up	FLuc counter	ELG1 genotox
CCOC(=O)CCc1c(C)nc2cc(-c3ccc(Cl)cc3)[nH]n2c1=O	0	0	0	0	0	0
Cc1ccc(CC(=O)Nc2cccc(C)n2)cc1	?	0	?	13µM	?	21µM
COc1ccccc1N1CCN(/N=C\c2ccccc2)CC1	?	-	?	-	15µM	?
CCOC(=O)COc1ccccc1/C=C1/NC(=O)NC1=O	0	0	0	0	0	0
O=C(CCn1ccc2cc(S(=O)(=O)N3CCCC3)ccc21)NCc1cccc(F)c1	0	-	0	-	0	0
CCc1cccc(C)c1NC(=O)Cn1c(=O)cc(C)c2c(C)nn(-c3cccc(F)c3)c21	-	-	-	-	0	-
CC1(C)CC(=O)c2c(oc3cc4c(cc23)OCO4)C1	-	0	-	0	-	-
CCCC(=O)Nc1ccc(C#Cc2ccccc2)cc1	2.8µM	0	1.6µM	?	4.8µM	?
O=C(NCC1CCCO1)c1sc2ccccc2c1Cl (stereo not given)	?	0	?	12.6µM	19µM	?
C/C(=N\NC(=O)c1csc(C)c1C)c1ccc(C)s1	?	0	?	?	?	?
CCN1/C(=C/C=C/C=C/c2sc3ccccc3[n+]2CC)Sc2ccccc21	0	?	0	0	15µM	0
CC1=C/C(=C(/c2ccc(O)c(C)c2)c2ccccc2S(=O)(=O)O)C=CC1=O	0	-	0	-	?	0
O=C(Nc1nccs1)c1cc(Cl)ccc1[N+](=O)[O-]	0	0	0	0	0	0
CCn1ccc(C(=O)Nc2ccc(N(C)C(C)=O)cc2)n1	?	0	0	0	?	?
C=CCSc1nnc(-c2ccc([N+](=O)[O-])cc2)o1	4µM	0	3.5µM	?	17µM	?
COc1ccc(CN2CCN(C(=O)C3CCN(C(=O)Nc4ccccc4)CC3)CC2)cc1OC	-	-	-	-	-	0
O=C(CCn1c(=O)sc2ccccc21)Nc1nccs1	0	0	0	0	13.5µM	?
COc1ccc(-c2nc3ccccc3o2)cc1NC(=O)C(C)(C)Oc1ccc(Br)cc1	-	-	-	0	0	-
CCOC(=O)c1nc2sc3c(c2c(=O)[nH]1)CCCC3	0	0	0	0	19µM	0
CCN(CC)c1ccc(/C=N/N2C(=O)c3ccccc3C2=O)c(O)c1	0	0	0	?	?	0
COc1ccc(-n2c3c(cc(-c4nc(-c5ccc(Cl)cc5)cs4)c2=O)C(=O)CC(C)(C)C3)cc1Cl	-	-	-	0	0	-
CCOC(=O)c1c(C)[nH]c(C(=O)CSc2ccccc2)c1C	0.398µM	-	0.562µM	-	0.536µM	0.651µM
O=[N+]([O-])c1cccc(/C=N/N=C\c2ccccc2)c1	0	-	0	-	3.38µM	0
O=C(OCc1nc2ccccc2s1)c1cccc(S(=O)(=O)N2CCOCC2)c1	0	0	0	0	8.5µM	?
Cn1cnc(S(=O)(=O)N2CCN(c3cccc(Cl)c3)CC2)c1	0	-	0	-	0	0
SMILES	Rab9 promoter act	KinaseGlo FLuc	NPC1 promoter act	SMN2 splice up	FLuc counter	ELG1 genotox
Cc1ccccc1CN1CCN(C(C)C(=O)NNC(=O)c2ccc(F)cc2)CC1 (stereo not given)	0	-	0	-	?	0
Cc1nc(-c2coc3c(O)c(O)ccc3c2=O)cs1	-	0	-	22.4µM	-	-
CCN1CCN(Cc2ccc(NC(=O)Nc3cccs3)cc2)CC1	4µM	0	1µM	?	4.8µM	?
c1ccc2sc(Sc3ncnc4sccc34)nc2c1	0	0	0	?	0.95µM	0
Cc1ccc(C(=O)Nc2ccc3ccccc3n2)cc1	0.63µM	-	3.2µM	-	1.7µM	?
O=C1OCCN/C1=C\C(=O)c1ccc(Cl)cc1	0	-	0	-	24µM	0

Screening data as filed in PubChem.
